40 compounds from PubChem BioAssay (Tox21) can be followed below.

Inconclusive results are not listed. Calls of active or inactive are those of the source. Calls come from the whole dose curve; as a rule, active = well fitted cell-killing curve with a large enough effect in the repeat runs; inconclusive = weak or mixed curves; inactive = flat fitted curve, though single readings scatter.
% is set by controls: 0 for no effect and ±100 for the full control effect.

The nature of this test: qHTS assay to identify small molecule antagonists of the estrogen receptor beta (ER-beta) signaling pathway - cell viability counter screen (AID 1259382). Note: nearly all actives have a fitted effect of over 55% in size. Conditions: ER-beta-UAS-bla HEK293T viability, CellTiter-Glo luminescence, 16 h; series mostly up to 92.4 µM. An excerpt: U.S. Tox21 Program National Center for Advancing Translational Sciences [NCATS] NIH Chemical Genomics Center [NCGC] U.S. Environmental Protection Agency [EPA] National Institutes of Environmental Health Sciences [NIEHS] National Toxicology Program [NTP] U.S. Food and Drug Administration [FDA] Tox21 Assay Overview: Estrogen receptor (ER), a nuclear hormone receptor, plays an important role in development, metabolic homeostasis and reproduction. Two subtypes of ER, ER-alpha and ER-beta, have similar expression patterns with some uniqueness in both types. Endocrine disrupting chemicals (EDCs) and their interactions with steroid hormone receptors like ER causes disruption of normal endocrine function. To identify the compounds that inhibit ER signaling, an ER-beta-UAS-bla GripTite cell line (Life Technologies, Madison, WI, USA) containing a beta-lactamase reporter gene under the control of an UAS response element was used to screen Tox21 10K compound library. The cytotoxicity of the Tox21 compound library against the ER-beta-bla cell line was tested in parallel by measuring the cell viability using CellTiter-Glo assay in the same wells.
Tox21 Assay Protocol Summary: ER-beta-UAS-bla HEK293T cells were dispensed at 2,000 cells/4 uL of assay medium containing 2% charcoal stripped FBS per well into black wall/clear-bottom 1536-well plates using a Multidrop Combi (ThermoFisher Scientific, Waltham, MA) dispenser. After the assay plates were incubated at a 37C and 5% CO2 for 6 hr, 23 nL of compounds dissolved in DMSO, positive controls or DMSO only was transferred to the assay plate by a Pintool station (Kalypsys, San Diego, CA), followed by addition of 1 uL (1nM as final concentration) of 17-beta-estradiol (E2) in assay medium using a Flying Reagent Dispenser (FRD, Aurora Discovery, San Diego, CA). The plates were incubated at 37C and 5% CO2 for 16 hr. Then 1 uL of LiveBLAzer B/G FRET substrate was added using a Flying Reagent Dispenser, the plates were incubated at room temperature for 2 hours, and fluorescence intensity was measured by an Envision plate reader (PerkinElmer, Shelton, CT). For cell viability readout that measures cytotoxicity, 4 uL/well of CellTiter-Glo reagent was added into the assay plates using a FRD. After 30 min incubation at room temperature, the luminescence intensity in the plates was measured using a ViewLux (PerkinElmer) plate reader.
Turning to `CN(C)CCOCCN(C)CCO`, the compound was classed as inactive.
On the same count and under the same terms, the entry for `O=C(CN1CCN(Cc2ccc3c(c2)OCO3)CC1)N1c2ccccc2Sc2ccccc21` is “inactive”; for `CC(C)SCc1ccco1` it is “inactive”.
For the compound `Nc1c(NC/C=C\COc2cc(CN3CCCCC3)ccn2)c(=O)c1=O`, the activity change, negative = cytotoxicity is 0.149% [at 19 µM] (inactive).
For the compound `CC(C)(c1ccc(Oc2ccc3c(c2)C(=O)OC3=O)cc1)c1ccc(Oc2ccc3c(c2)C(=O)OC3=O)cc1`, the outcome was inactive.
Same read-out and setting: the entry for `C[C@H]1O[C@H](O[C@H]2[C@H](O)[C@@H](O)[C@@H](O[C@H]3[C@H](O)[C@@H](O)[C@H](O)O[C@@H]3CO)O[C@@H]2CO)[C@H](O)[C@@H](O)[C@@H]1N[C@H]1C=C(CO)[C@@H](O)[C@H](O)[C@H]1O` is “inactive”; for `Cc1cccc(Nc2ccncc2S(=O)(=O)NC(=O)NC(C)C)c1` it is “inactive”; for `Nc1ccc(S(=O)(=O)NC(=O)c2ccccc2)cc1` it is “inactive”.
Still for that read-out and setting: the entry for `CCCCOC(=O)C(=O)OCCCC` is “inactive”.
The same measure, in the same setting: to `Nc1nc(=O)n([C@@H]2O[C@H](CO)[C@@H](O)[C@@H]2F)cc1I` belongs “inactive”; to `FC(F)(F)c1ccc(Cl)cc1Cl`, “inactive”; to `CC(=O)c1ccc(OCC(=O)N2CCCCC2)cc1`, “inactive”.
Turning to `C=CCCCCCCCCCCC`, the activity change, negative = cytotoxicity was 4.44% [at 8.39 µM] (inactive).
Consider `CCOC(=O)CCc1ccccc1`, for which the compound was classed as inactive.
On the same count and under the same terms, the entry for `CCOC(=O)C(=O)c1csc(NC=O)n1` is “inactive”.
Take `CCCCC[Si](OCC)(OCC)OCC`: the outcome was inactive.
Same read-out and setting: to `CC(=O)Nc1ncc([N+](=O)[O-])s1` belongs “inactive”; to `CCC1COC(=O)O1` (stereo not given), “inactive”.
Same read-out and setting: the entry for `C=CCOCC(O)CCl` (stereo not given) is “inactive”; for `CN[C@@H]1[C@H](O)[C@H](NC)[C@H]2O[C@@]3(O)C(=O)C[C@@H](C)O[C@H]3O[C@@H]2[C@H]1O` it is “inactive”; for `O=C(O)/C=C/c1ccccc1` it is “inactive”.
In the case of `FC(F)(F)/C(=N\OCC1OCCO1)c1ccc(Cl)cc1`, the compound was called inactive.
The same measure, in the same setting: to `CNCc1ccccc1` belongs “inactive”; to `CC(C)COC(=O)COc1ccc(Cl)cc1Cl`, “inactive”; to `Cc1ccccc1N1CCN(CCc2nnc3n2CCCC3)CC1`, “inactive”.
The same measure, in the same setting: to `C=CC(C)(O)CC/C=C(\C)CC` (stereo not given) belongs “inactive”.
The same measure, in the same setting: to `NC(=O)C1(N2CCCCC2)CCN(CCCC(=O)c2ccc(F)cc2)CC1` belongs “inactive”; to `C=C(C)C(=O)OC1CC(C)CC(C)(C)C1` (stereo not given), “inactive”.
As for `CC1(N)CCC(C(C)(C)N)CC1` (stereo not given), the compound was called inactive.
The same measure, in the same setting: the entry for `CCN1CN(CC)CN(CC)C1` is “inactive”.
Same read-out and setting: the entry for `O=C1OC(=O)c2ccccc21` is “inactive”.
The same measure, in the same setting: the entry for `CC(C)C(=O)Nc1cccc(C(F)(F)F)c1` is “inactive”; for `C=C[Si](C)(C)O[Si](C)(C)C=C` it is “inactive”.
On to `C=CCOc1c(Br)cc(Br)cc1Br`, for which the call was inactive.
As for `O=C1CC[C@H](C(=O)N2CCCCC2)N1`, the compound was called inactive.
Consider `CCCCCCCCCCC`, for which the result was inactive.
The same measure, in the same setting: to `CC(C)(C)c1ccc(C=O)cc1` belongs “inactive”; to `Cc1ccc(S(=O)(=O)NC(=O)NC2CCCCCCC2)cc1`, “inactive”.
Consider `CC(=O)OC(C)(C)Cc1ccccc1`, for which the call was inactive.
Same read-out and setting: to `CCCCCC(=O)OCC` belongs “inactive”.
